BoNT F protease – blocks Botulinum neurotoxin F light chain protease; Multiplex microsphere protease cleavage assay, flow cytometry; inhibition, % at 10 µM; 360,000 tested, 0.22% active; AID 588497; in the data active = inhibition above about 35%, passing the limit was not always enough; inconclusive = no clear call, values can overlap the other calls; also: plate controls were buffer without enzyme for full effect and enzyme alone for no effect
BoNT-A LC inh2 – BoNT A light chain protease inhibition; multiplex microsphere protease substrate cleavage, flow cytometry; inhibition, % at 10 µM; 360,000 tested, 0.17% active; also: plate controls were buffer without enzyme for full effect and enzyme alone for no effect
Bead autofluor – flagged as autofluorescent in microsphere protease counterscreen; AID 624483; 360,000 tested, 3.1% active; compound autofluorescence counterscreen, microsphere flow cytometry; stronger effect = higher value; fluorescence intensity (concentration not given with the values); in the data active = fluorescence intensity above about 16000; inconclusive = no clear call, values can overlap the other calls
Anthrax LF prot – blocks Bacillus anthracis lethal factor protease | P15917 | multiplex microsphere protease cleavage assay, LF | inhibition, % at 10 µM | 360,000 tested, 0.12% active; also: plate controls were buffer without enzyme for full effect and enzyme alone for no effect
Target sequence (P15917 whole entry, looked up): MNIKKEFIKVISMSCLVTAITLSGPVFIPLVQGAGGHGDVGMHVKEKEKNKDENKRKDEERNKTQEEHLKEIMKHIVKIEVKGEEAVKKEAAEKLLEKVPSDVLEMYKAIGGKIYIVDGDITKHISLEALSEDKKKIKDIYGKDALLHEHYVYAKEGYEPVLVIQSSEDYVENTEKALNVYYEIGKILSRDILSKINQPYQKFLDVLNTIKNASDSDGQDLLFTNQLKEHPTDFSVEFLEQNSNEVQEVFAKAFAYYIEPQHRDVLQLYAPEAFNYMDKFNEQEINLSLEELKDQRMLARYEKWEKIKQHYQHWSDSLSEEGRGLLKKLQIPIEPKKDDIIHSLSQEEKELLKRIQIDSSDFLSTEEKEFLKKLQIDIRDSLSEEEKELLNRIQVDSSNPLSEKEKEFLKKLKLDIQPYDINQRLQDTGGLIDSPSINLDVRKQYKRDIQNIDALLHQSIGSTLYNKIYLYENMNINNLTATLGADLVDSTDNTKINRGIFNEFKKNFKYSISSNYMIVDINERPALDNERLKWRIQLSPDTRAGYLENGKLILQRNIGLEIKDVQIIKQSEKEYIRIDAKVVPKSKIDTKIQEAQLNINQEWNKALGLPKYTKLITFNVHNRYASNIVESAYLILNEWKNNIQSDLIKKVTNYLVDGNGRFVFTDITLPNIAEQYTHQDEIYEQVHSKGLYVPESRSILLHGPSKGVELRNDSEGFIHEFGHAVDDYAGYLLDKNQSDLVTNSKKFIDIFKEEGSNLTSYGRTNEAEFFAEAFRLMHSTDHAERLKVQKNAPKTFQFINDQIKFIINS
* = called active by the depositor; ? = inconclusive. Rows were chosen to be rich in hits. Some 3.5% of all compounds tested hit in one or more screens of this group. Rule as the data show it, unless noted: active = inhibition above about 30%; inconclusive = no clear call, values can overlap the other calls; inactive = below that.

SMILES	BoNT F protease	BoNT-A LC inh2	Bead autofluor	Anthrax LF prot
COc1cc2c(C(=O)N3CCN(C)CC3)c(C)n(C)c2cc1Br	-15	-1	2687	-10
CCOc1ccccc1NC(=O)C1C2C=CC(C2)C1C(=O)O (stereo not drawn)	-7	-4	25672*	-2
Cc1ccc2[nH]c(=O)c(CN(CCO)C(=O)N(C)C)cc2c1	-8	-6	17576*	-2
C/C(=N\Nc1cccc([N+](=O)[O-])c1)c1cc(F)ccc1O	4	0	4920	14
CCOC(=O)C1C(=O)NC(N2CCN(c3ccccc3)CC2)=NC1c1ccccc1 (stereo not drawn)	-2	-2	23474*	1
Cc1cccc(C)c1NC(=S)NC(=O)CCc1ccccc1	2	0	5612	-2
Cc1cc2cc(CN(Cc3ccc4c(c3)OCO4)C(=O)c3cnccn3)c3nnnn3c2cc1C	-18	-2	3303	-6
CCc1c(C)nc2cc(-c3ccccc3)[nH]n2c1=O	36*	2	3383	-4
Cc1ccc(CNC(=O)CCC(=O)c2cccs2)cc1	2	2	22864*	-1
CC(C)(C)CC(C)(C)NCC(O)COc1c(F)cc(Br)cc1F (stereo not drawn)	0	1	2074	0
Cc1sc2ncn(CC(=O)NCC(=O)N(C)Cc3ccccc3)c(=O)c2c1C	2	1	22315*	-2
C=CCOn1c(=O)c(-c2cccs2)[n+]([O-])c2ccccc21	2	4	21222*	3
COC(=O)c1cc(OC)c(OC)cc1NC(=O)CN1CCCCC1	-4	0	22761*	-4
Cc1nc2ccc(C(=O)N3CCN(Cc4ccccc4)CC3)cc2[nH]1	-7	-1	3729	-9
COC(=O)CSc1nnc(-c2ccc(S(=O)(=O)NCc3ccccc3Cl)cc2)o1	1	1	21867*	0
C=CCSc1nnc(-c2c[nH]c3ccccc23)n1CCOC	-1	1	22750*	-2
COCCCNC(=O)c1cn(C)c(=O)c2c1c1ccccc1n2C	-10	0	3680	-3
CCc1ccccc1Nc1nc(N)nc(COC(=O)c2cccn2C)n1	-5	-1	21076*	0
O=C(Nc1ccccc1)c1ccc(S(=O)(=O)N(CCO)CCO)cc1	24	1	4639	2
CSc1cccc(NC(=S)NCCCN2CCN(c3ccc(F)cc3)CC2)c1	-2	-2	4629	1
O=C(O)C1CCCN1S(=O)(=O)c1ccc2[nH]c(=O)c(=O)[nH]c2c1 (stereo not drawn)	-6	-2	25018*	-3
Cc1ccc(C)c(NC(=O)CCC(=O)N/N=C/c2ccc[nH]2)c1	-3	-1	21086*	-1
CCOC(=O)[C@]12CCC=C1N(CCC1=CCCCC1)C(=O)[C@H](CC(=O)N1CCSCC1)C2	5	0	5544	5
COc1ccc(CCN2CC(C(=O)N(C)CC(=O)Nc3cccc(F)c3)CC2=O)cc1OC (stereo not drawn)	-8	0	5883	3
COC(=O)c1cc2c(C)c(C)c3ccccn3c-2c1C(=O)OC	0	1	3468	-2
SMILES	BoNT F protease	BoNT-A LC inh2	Bead autofluor	Anthrax LF prot
COc1ccccc1-n1cc([C@@H]2C[C@H]3CN(c4ccccc4)C(=O)[C@]34CCCN24)cn1	?	?	28945*	?
CCN(CC)S(=O)(=O)c1cccc(NC(=O)COC(=O)c2ccc(Br)o2)c1	-4	0	3342	1
O=C(CSCc1n[nH]c(=O)[nH]1)NCCOc1cccc(Oc2ccccc2)c1	-4	-1	19843*	1
COc1cccc(N2CCN(Cc3cccc(Cl)c3)CC2)c1	-6	?	24340*	-5
CC/C(=N\NC(=O)C(N)=O)c1ccccc1O	0	0	2077	1
CSc1nc(C)cc(OCCO)n1	-19	0	4964	0
COC(=O)c1cc(C(=O)OC)cc(N2C(=O)CC(NNC(=O)c3ccc(C)cc3)C2=O)c1 (stereo not drawn)	-8	0	2657	0
Cc1cccc(NC(=O)CCC(=O)N2CCOCC2)n1	-3	-4	6574	-1
O=C(COC(=O)[C@@H]1CCCN1S(=O)(=O)c1ccccc1F)NCc1ccc2c(c1)OCO2	12	5	?	6
CCOC(=O)/C=C1\SCC(=O)N1CC(=O)c1ccc[nH]1	5	2	21362*	2
CC1Cc2ccccc2N1C(=O)CN1CCCCC1 (stereo not drawn)	-17	1	3845	-7
Cc1ccc(C(=O)Nc2ccc(CC(=O)O)cc2)o1	7	4	18362*	-12
CSc1ccccc1OCc1cc(C(=O)N2CCc3c(Cl)cccc3C2)no1	2	1	3934	2
CC1(NC(=O)CC(c2ccccc2)(c2ccccc2)c2ccccc2)CCN(CCCc2ccccc2)C1=O (stereo not drawn)	-3	0	3762	-4
CCOC(=O)c1cc(C)sc1N1C(=O)C2C3C=CC(C3)C2C1=O (stereo not drawn)	-4	-2	24106*	0
COC(=O)c1ccc(CSc2nc(N)cc(N)n2)cc1	0	0	23371*	-3
O=C(Nn1c(O)c(C=C2N=c3ccccc3=N2)sc1=S)c1cccc(Cl)c1	55*	55*	5573	56*
Cc1nn(C(C)C(=O)NNC(=S)Nc2ccc(F)cc2)c(C)c1[N+](=O)[O-] (stereo not drawn)	-1	-2	24064*	-1
CN(C)c1cncc(C(=O)O)c1	-3	0	2136	-2
CC(C)(C)c1ccccc1OCC(=O)NCCC(=O)O	-4	-3	24308*	-1
Cc1onc(-c2ccccc2Cl)c1C(=O)Nc1ccc(S(=O)(=O)NCC2CCCO2)cc1 (stereo not drawn)	-3	-1	7936	-4
CCCCNC(=O)CNC(=S)N(CCCN1CCOCC1)Cc1cccs1	0	1	7214	-4
O=C(c1ccc2nc3ccc(Cl)cc3c(=O)n2c1)N1CCOCC1	0	-2	21084*	0
Clc1ccccc1CSc1ncn(-c2ccccc2)n1	0	2	21905*	2
COC(=O)c1c(NC(=O)c2nn(C)cc2Cl)sc2c1CCCC2	5	?	20893*	-6
SMILES	BoNT F protease	BoNT-A LC inh2	Bead autofluor	Anthrax LF prot
CN(CCOc1ccc(Cl)cc1)c1ccc(S(=O)(=O)N2CCCCC2)cn1	-6	?	24914*	-4
CCN1CCN(c2nc3c(C)cccn3c(=O)c2/C=C(\C#N)S(=O)(=O)c2ccccc2)CC1	16	2	3217	3
COC(=O)c1cc(OC)c(OC)cc1NC(=S)N1CCC(C(N)=O)CC1	-6	-4	17588*	-3
Cc1cc(C)n2nc(CCc3ccccc3)nc2n1	3	0	23082*	0
CC1CC(=O)NN=C1c1ccc(N(C)C)c([N+](=O)[O-])c1 (stereo not drawn)	5	3	18577*	3
Cn1cnc([N+](=O)[O-])c1Sc1nc(N)nc2c1ncn2C1OC(CO)C(O)C1O (stereo not drawn)	-5	0	3748	3
COC(=O)c1cc(NC(=O)CCc2c(C)nc3ncnn3c2C)cc(C(=O)OC)c1	-6	-4	17830*	0
Cc1cccc(C)c1NC(=O)c1sccc1SCc1cccc(C(F)(F)F)c1	-6	-4	17658*	-2
CCCn1c(SCC(=O)C(C)(C)C)nc2ccccc21	-4	0	2194	-1
Cc1ccc(C(C(=O)NC(C)(C)C)N(CC2CCCO2)C(=O)Cn2nnc(-c3ccc(C)o3)n2)cc1 (stereo not drawn)	1	?	16426*	0

Screening results as filed in PubChem.
